Results filed as inconclusive are left out. Active and inactive are the calls of the source. Calls come from the whole dose curve; as a rule, active = well fitted cell-killing curve with a large enough effect; inconclusive = small, poorly fitted or top-dose-only effect, or effect the other way; inactive = no such curve, though single readings can be large or run the other way. *1 amine or outer side, *2 acyl side, *3 side chain or, on linkers, in order; H or OH if unused. Where a SMILES comes first, the peptide text is derived from it. Bridges are numbered along the chain shown (N, C = ends). Roman numbers before positions name the chains, in order. [ ]: non-standard residue; d: D form. Actinocin(9to1) = Cc1c2oc3c(C)ccc(C(=O)[*:1])c3nc-2c(C(=O)[*:2])c(N)c1=O; NMeV = CN[C@H](C(=O)O)C(C)C; Sar = CNCC(=O)O

For the test, the system named is CAOV3. The test is described as follows: Confirmatory qHTS for gynecologic anti-cancer compounds from libraries of approved drugs and bioactive compounds. Note: nearly all actives have a fitted effect of over 55% in size. The conditions noted are these: gynecologic cancer cell panel viability, ATPlite luminescence, 48 h; series mostly up to 57.6 µM. A digest of the protocol: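 ATP-based luminescent viability (ATPlite) after 48 h drug treatment at 37 °C, 5% CO2, across 57.5 uM–0.977 nM in 1:3 steps. Cells seeded at 1,000 per well 16 h beforehand; IC50 values computed, HEK 293T as selectivity control.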
Potency is the fitted concentration of half-maximal effect.

For the compound `O=c1cc(CN2CCOCC2)occ1OCCCCCSc1ccnc2cc(C(F)(F)F)ccc12`, the Potency result is “inactive”.
As to `CCC1=CC2CN(C1)Cc1c([nH]c3ccccc13)[C@@](C(=O)OC)(c1cc3c(cc1OC)N(C)[C@H]1[C@@](O)(C(=O)OC)[C@H](OC(C)=O)[C@]4(CC)C=CCN5CC[C@]31[C@@H]54)C2` (stereo not given in full), the Potency result is “inactive”.
On to `CNC(=O)c1ccccc1Nc1nc(Nc2ccc(N3CCOCC3)cc2OC)ncc1Cl`, for which the Potency was 1.37 µM (active).
As for `COCCOc1ccc2c(c1)ncn2-c1ccc2cccc(N3CCC(N)CC3)c2n1`, the entry is “inactive”; as for `O=C1c2c(O)ccc(O)c2C(=O)c2c(NCCNCCO)ccc(NCCNCCO)c21`, 3.85 µM (active); as for `Cc1ccc(C(=O)Nc2ccc(CN3CCN(C)CC3)c(C(F)(F)F)c2)cc1C#Cc1cnc2cccnn12`, 19.3 µM (active).
As for `Cn1cc(-c2[nH]c3cc(NC(=O)[C@H](N)C4CCCCC4)cc4c3c2C=NNC4=O)cn1`, the figure is 3.85 µM (active); as for `O=C1N(c2ccccc2)c2ccccc2C1(Cc1ccncc1)Cc1ccncc1`, “inactive”; as for `O=C(NOCC1CC1)c1ccc(F)c(F)c1Nc1ccc(I)cc1Cl`, “inactive”.
As for `CCc1nc(C(N)=O)c(Nc2ccc(N3CCC(N4CCN(C)CC4)CC3)c(OC)c2)nc1NC1CCOCC1`, the figure is 6.72 µM (active); as for `Cc1ccc(C(=O)N(CCCN)C(c2nc3cc(Cl)ccc3c(=O)n2Cc2ccccc2)C(C)C)cc1` (stereo not given), 17.2 µM (active); as for `CCc1c2c(nc3ccc(OC(=O)N4CCC(N5CCCCC5)CC4)cc13)-c1cc3c(c(=O)n1C2)COC(=O)[C@]3(O)CC`, 19.3 µM (active).
Regarding `CCS(=O)(=O)N1CCN(c2ccc(Nc3ncc(C(N)=O)c(NC4CC4)n3)cc2)CC1`, the Potency is 6.85 µM (active).
As for `CCN[C@H]1C[C@H](C)S(=O)(=O)c2sc(S(N)(=O)=O)cc21`, the entry is “inactive”.
As for `COC(C)(C)CCn1nc(Nc2c(C)cccc2C)c2cnc(Nc3ccc(OCCN4CCCC4)c(F)c3)nc21`, the figure is 21.7 µM (active); as for `COc1cc(-c2nn(C3CCC(N4CCN(C(C)=O)CC4)CC3)c3ncnc(N)c23)ccc1NC(=O)c1cc2ccccc2n1C` (stereo not given), 30.6 µM (active).
As to `Cc1ccc(C(=O)Nc2ccc(Oc3cc4cnn(C)c4cc3-c3cn[nH]c3)c(F)c2)c(=O)n1-c1ccc(F)cc1`, the Potency was 6.85 µM (active).
As for `OC[C@H]1O[C@@H](n2cnc3c(=S)nc[nH]c32)[C@H](O)[C@@H]1O`, the figure is 1.37 µM (active); as for `CS(=O)(=O)c1ccc(-c2cnc(N)c(C(=O)Nc3ccccc3)n2)cc1`, “inactive”.
As for `Cc1[nH]c2ccccc2c1CCNCc1ccc(/C=C/C(=O)NO)cc1`, the figure is 0.685 µM (active).
As for `CCN(CC)CCNC(=O)c1c(C)[nH]c(/C=C2\C(=O)Nc3ccc(F)cc32)c1C`, the figure is 15.8 µM (active); as for `COc1cc2nccc(Oc3ccc(NC(=O)C4(C(=O)Nc5ccc(F)cc5)CC4)cc3)c2cc1OC`, 21.7 µM (active); as for `Nc1nc(Cl)nc2c1ncn2C1OC(CO)C(O)C1F` (stereo not given), 0.544 µM (active).
In the case of `COc1cccc2c1C(=O)c1c(O)c3c(c(O)c1C2=O)C[C@@](O)(C(=O)CO)C[C@@H]3O[C@H]1C[C@H](N)[C@H](O)[C@H](C)O1`, the Potency was 2.43 µM (active).
Then `CC(=O)OC12COC1CC(O)C1(C)C(=O)C(O)C3=C(C)C(OC(=O)C(O)C(NC(=O)OC(C)(C)C)c4ccccc4)CC(O)(C(OC(=O)c4ccccc4)C21)C3(C)C` (stereo not given), with “inactive”; and `Cc1c2oc3c(C)ccc(C(=O)N[C@@H]4C(=O)N[C@H](C(C)C)C(=O)N5CCC[C@H]5C(=O)N(C)CC(=O)N(C)[C@@H](C(C)C)C(=O)O[C@@H]4C)c3nc-2c(C(=O)N[C@@H]2C(=O)N[C@H](C(C)C)C(=O)N3CCC[C@H]3C(=O)N(C)CC(=O)N(C)[C@@H](C(C)C)C(=O)O[C@@H]2C)c(N)c1=O` (I: T[dV]P[Sar][NMeV] / II: T[dV]P[Sar][NMeV]; ester I:1-I:C, II:1-II:C; linker I:N-II:N via Actinocin(9to1)), with 0.344 µM (active).
In the case of `Cc1cc(CN2CCN(c3c(Br)cnc4nc(-c5ccc(N6CCN(C)CC6)cc5)[nH]c34)CC2)no1`, the Potency was 13.7 µM (active).
As for `Nc1ccn([C@@H]2O[C@H](CO)[C@@H](O)C2(F)F)c(=O)n1`, the figure is 0.217 µM (active); as for `C=CC(=O)Nc1cc2c(Nc3ccc(F)c(Cl)c3)ncnc2cc1OCCCN1CCOCC1`, 27.3 µM (active); as for `C[C@@]1(C(=O)Nc2ccc(F)nc2)CCCN1c1nc(Nc2cc(C3CC3)[nH]n2)c2cccn2n1`, 12.2 µM (active).

The values above are taken from PubChem BioAssay AID1345085 (National Center for Advancing Translational Sciences (NCATS), 2018).
